Measurements as given in PubChem BioAssay (NCATS).
“And” between values parts separate entries of the source, which are not always exact repeats. Equal values may be shown once. Inconclusive results are not listed. The source made the active and inactive calls. Unless noted, the call rests on the fitted dose curve; in most records, active means well fitted curve in the direction sought with a large enough effect; inconclusive means small, poorly fitted or top-dose-only effect, or another doubt; inactive means no such curve, though single readings can be large; an effect the other way counts as inactive or inconclusive.

How the values were obtained:
[1] = AP1 Signaling Pathway (AID 357; active means well fitted curve in either direction with a large enough effect, not every such curve was filed as active;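 further: ME-180 reporter cells stimulated with EGF at its EC50 level; on the % scale 0 is the no-effect control and ±100 the full control effect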); details: ME-180 AP-1-bla reporter, EGF-induced, beta-lactamase ratio, 5 h
Summary of the method: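 Read-out was the 460nm/530nm emission ratio (excitation 405nm) after CCF4 loading for 2.5 hours at room temperature. Cells carried an AP-1-driven beta-lactamase reporter, were stimulated with EC50 EGF plus compound for 5 hours, and AC50 values came from titrations.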

[2] = molecular target: Cytochrome P450 1A2 (Homo sapiens) (UniProt P05177); assay: p450-cyp1a2 (AID 410; calls by dose curve; further: potency means the concentration at half of the fitted maximal effect;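 on activity change, negative = inhibition: -100% = full effect of reference inhibitor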)
Summary of the method: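 Human CYP1A2 (20nM) demethylated Luciferin-ME at its Km (100uM) in 100mM KPO4. After 10 min compound preincubation, NADPH regeneration ran the reaction 60 min at room temperature. Luciferin was read by luminescence, normalized to 57 uM furafylline.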

[3] = NFAT Signaling Pathway (AID 444; active means well fitted curve in either direction with a large enough effect, not every such curve was filed as active;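 further: carbachol stimulus at about its EC50 of 1 µM final; on the % scale 0 is the no-effect control and ±100 the full control effect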); details: Jurkat NFAT-bla M1, carbachol, beta-lactamase ratio, 5 h; at 7.69 µM (top of the series) unless noted
Summary of the method: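 Jurkat cells carrying an NFAT-driven β-lactamase reporter and co-transfected muscarinic M1 receptor were treated with compound plus carbachol (1 uM final, an EC50 level) for 5 h at 37 °C. CCF4 loading followed for 1 h at RT; 460/530 nm ratio gave %activity.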

[4] = Stat Signaling Pathway (AID 446; active means well fitted curve in either direction with a large enough effect, not every such curve was filed as active;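 further: ME-180 cervical cancer cells given 40 pM IL-6 alongside compound; SIE-controlled beta-lactamase reporter measured as 460/530 nm FRET emission ratio; on the % scale 0 is the no-effect control and ±100 the full control effect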); details: ME-180 SIE beta-lactamase reporter, IL-6 stimulated, 5 h
Summary of the method: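 Screening format detects activators and inhibitors alike: ME-180 SIE-bla cells stimulated at 40 pM IL-6 for 5 hrs with compound, then dual-emission beta-lactamase read at 405 nm excitation.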

[5] = molecular target: Glucocorticoid receptor (Homo sapiens) (UniProt P04150); assay: GR-GFP Redistribution (AID 450;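 active means compounds whose dose series gives a full or clear partial fitted curve of increased nuclear translocation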; further: potency means the concentration at half of the fitted maximal effect); details: U2OS GR-GFP nuclear translocation, laser cytometry, 2 h
[6] = molecular target: Glucocorticoid receptor (Homo sapiens) (UniProt P04150); assay: GR-EFC Redistribution (AID 451; calls by dose curve; further: potency means the concentration at half of the fitted maximal effect); details: CHO-K1 GR-EFC translocation, beta-gal luminescence, 2 h
Summary of the method: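 CHO-K1 cells stably expressing nuclear-localized β-gal enzyme acceptor and GR fused C-terminally to the enzyme donor fragment; ligand-driven nuclear translocation restores β-gal by complementation. Compounds titrated up to 46 uM final, 2 h at 37 °C; luminescence read.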

[7] = molecular target: Mitogen-activated protein kinase 10 (Mus musculus) (UniProt Q61831); assay: JNK3 AlphaScreen Assay (AID 530; active means well fitted curve in either direction with a large enough effect, not every such curve was filed as active;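 further: kinase came from lysate of stimulated human HepG2 cells; signal reports phosphorylation of biotinylated GST-cJun 1-79 at Ser73 with 10 µM ATP; on the % scale 0 is the no-effect control and ±100 the full control effect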)
Summary of the method: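 JNK3 came from HepG2 lysates pre-activated with IL-1beta and TNF-alpha and phosphorylated biotinylated GST-cJun (1-79) at 10 uM ATP, pH 7.6, room temperature. Compounds were titrated. AlphaScreen signal used anti-phospho-cJun (Ser73) antibody.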

[8] = molecular target: 3',5'-cyclic-AMP phosphodiesterase 4B (Homo sapiens) (UniProt Q07343); assay: qHTS Assay for Inhibitors of PDE-IV (AID 607; active means well fitted activation curve with a large enough effect in the main read-out, with a control signal flat, not every such curve was filed as active; further: % of control where 0% means no effect)
Summary of the method: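 The readout is membrane depolarisation from a cAMP-sensing CNG channel, detected with a potential dye at ex 535/em 590. Cells were HEK293-derived (endogenous PDE-IV) at 1000 cells/well, titrated up to 22.9 uM final.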

[9] = qHTS Assay for Lipid Storage Modulators (AID 1519; calls by dose curve); details: Drosophila S3 cells, BODIPY lipid droplet/cell ratio, laser cytometry, cells loaded with oleic acid; for activity change, negative = inhibition: at 25.7 µM (top of the series)
Summary of the method: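 Cells seeded at 5,000 per well were treated with compounds over a concentration series and loaded with oleic acid (400 uM, as added). Lipid droplet fluorescence (488 nm excitation, 500-530 nm channel) was read by laser-scanning cytometry and normalized to 20 uM Triacsin C.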

[10] = molecular target: ATP-dependent 6-phosphofructokinase (Trypanosoma brucei brucei) (UniProt O15648); assay: qHTS Assay to Find Inhibitors of T. brucei phosphofructokinase: hit validation (AID 492961)
Summary of the method: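 PFK 1.25 nM, F6P 0.5 mM, ATP 0.1 mM, MgCl2 5 mM, 0.1 M TEA pH 8.0, Tween20 0.01%, BSA 0.1%; 45 min RT. ADP-Glo two-step detection, luminescence. qHTS titration; curve fitting with curve-class categorization.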

[11] = molecular target: Luciferin 4-monooxygenase (Photinus pyralis) (UniProt P08659); assay: Biochemical firefly luciferase enzyme assay for NPC (AID 624030);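 further: purified P. pyralis luciferase at 10 nM with luciferin and ATP substrate; 0% = DMSO and -100% = full luciferase inhibition by PTC124 control; nearly all actives have a fitted effect of over 70% in size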
Summary of the method: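 Counter-screen for direct inhibition of the luciferase enzyme by approved-drug library compounds, run at 10 nM enzyme in 50 mM Tris acetate (final). Luminescence was read within 5 min of enzyme-buffer addition and normalized to PTC124 versus DMSO (0%).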

[12] = qHTS profiling for inhibitors of Plasmodium falciparum proliferation (AID 504749);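 further: 0% = DMSO vehicle and full inhibition = artemisinin control; nearly all actives have a fitted effect of over 60% in size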; details: P. falciparum in erythrocytes, SYBR Green DNA, 72 h
Summary of the method: (§1)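 P. falciparum-infected erythrocytes (0.3% parasitemia, 2.5% hematocrit final) were exposed to compounds for 72 h at 37 C in 5% CO2, then lysed with SYBR Green buffer overnight at room temperature; parasite DNA fluorescence was normalized to artemisinin and DMSO controls.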

AS120 = assay: as above; details: P. falciparum in erythrocytes, SYBR Green DNA, 72 h; series mostly up to 28.7 µM
Summary of the method: as §1

CP238 = assay: as above; details: P. falciparum in erythrocytes, SYBR Green DNA, 72 h; series mostly up to 12.8 µM
Summary of the method: as §1

CP250 = assay: as above; details: P. falciparum in erythrocytes, SYBR Green DNA, 72 h; series mostly up to 12.8 µM
Summary of the method: as §1

CP262 = assay: as above; details: P. falciparum in erythrocytes, SYBR Green DNA, 72 h; series mostly up to 12.8 µM
Summary of the method: as §1

CP265 = assay: as above; details: P. falciparum in erythrocytes, SYBR Green DNA, 72 h; series mostly up to 12.8 µM
Summary of the method: as §1

FAB9 = assay: as above; details: P. falciparum in erythrocytes, SYBR Green DNA, 72 h; series mostly up to 12.8 µM
Summary of the method: as §1

[13] = molecular target: Ubiquitin carboxyl-terminal hydrolase 1 (Homo sapiens) (UniProt O94782); assay: Inhibitors of USP1/UAF1: Pilot qHTS (AID 504865);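 further: rhodamine fluorescence freed from ubiquitin-rhodamine substrate followed over time; top concentration of the series differs between compounds; on the % scale 0 is the no-effect control and ±100 the full control effect; nearly all actives have a fitted effect of over 35% in size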
Summary of the method: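 Enzyme-free wells gave the negative control, while test wells held 1nM USP1/UAF1 preincubated with compound for 15 min at room temperature. Ub-Rho at 150nM final started the reaction, and fluorescence at 480/540 nm was recorded kinetically.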

[14] = molecular target: alpha-glucosidase (Oryza sativa, rice) (UniProt Q653V4); assay: Counterscreen for Glucocerebrosidase Inhibitors: qHTS Assay for Rice alpha-Glucosidase at pH 5.0 (AID 997);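 further: 0% = full activity with enzyme and -100% = basal without enzyme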
Summary of the method: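 Rice alpha-glucosidase (4 nM final) with 400 uM 4-methylumbelliferyl-alpha-D-glucopyranoside in citrate buffer pH 5.0, 20 min at room temperature, stopped at pH 10; fluorescence 365/440 nm, compounds 0.7 nM–77 uM, AC50 from Hill fits.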

[15] = at 7.69 µM (top of the series) unless noted
[16] = measured here: cell count channel max response
[17] = measured here: lipid channel max response
[18] = at 12.8 µM (top of the series), parasite line A
[19] = at 12.8 µM (top of the series), parasite line B

Sequence of Glucocorticoid receptor (Homo sapiens) (P04150 whole entry, looked up, the tested form may be a part): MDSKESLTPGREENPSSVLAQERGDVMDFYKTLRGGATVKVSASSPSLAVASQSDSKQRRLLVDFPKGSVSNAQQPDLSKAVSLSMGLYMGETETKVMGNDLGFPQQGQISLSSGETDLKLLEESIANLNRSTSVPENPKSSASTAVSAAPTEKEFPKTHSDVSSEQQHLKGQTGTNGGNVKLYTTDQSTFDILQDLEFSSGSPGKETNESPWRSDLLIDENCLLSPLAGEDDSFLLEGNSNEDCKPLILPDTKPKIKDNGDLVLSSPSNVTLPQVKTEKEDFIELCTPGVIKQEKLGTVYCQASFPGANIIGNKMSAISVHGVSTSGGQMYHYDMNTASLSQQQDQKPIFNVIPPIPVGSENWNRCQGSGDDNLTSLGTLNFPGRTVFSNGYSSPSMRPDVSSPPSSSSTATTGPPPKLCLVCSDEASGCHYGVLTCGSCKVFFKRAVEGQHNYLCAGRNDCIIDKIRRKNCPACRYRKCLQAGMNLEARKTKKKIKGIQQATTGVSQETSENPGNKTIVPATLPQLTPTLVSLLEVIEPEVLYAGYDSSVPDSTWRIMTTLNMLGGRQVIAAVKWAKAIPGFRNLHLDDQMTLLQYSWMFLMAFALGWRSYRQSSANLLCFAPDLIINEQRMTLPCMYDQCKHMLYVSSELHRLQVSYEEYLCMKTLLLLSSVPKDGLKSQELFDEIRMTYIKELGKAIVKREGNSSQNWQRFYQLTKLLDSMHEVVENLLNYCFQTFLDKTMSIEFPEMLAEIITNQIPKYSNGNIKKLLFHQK
Sequence of Cytochrome P450 1A2 (Homo sapiens) (P05177 whole entry, looked up): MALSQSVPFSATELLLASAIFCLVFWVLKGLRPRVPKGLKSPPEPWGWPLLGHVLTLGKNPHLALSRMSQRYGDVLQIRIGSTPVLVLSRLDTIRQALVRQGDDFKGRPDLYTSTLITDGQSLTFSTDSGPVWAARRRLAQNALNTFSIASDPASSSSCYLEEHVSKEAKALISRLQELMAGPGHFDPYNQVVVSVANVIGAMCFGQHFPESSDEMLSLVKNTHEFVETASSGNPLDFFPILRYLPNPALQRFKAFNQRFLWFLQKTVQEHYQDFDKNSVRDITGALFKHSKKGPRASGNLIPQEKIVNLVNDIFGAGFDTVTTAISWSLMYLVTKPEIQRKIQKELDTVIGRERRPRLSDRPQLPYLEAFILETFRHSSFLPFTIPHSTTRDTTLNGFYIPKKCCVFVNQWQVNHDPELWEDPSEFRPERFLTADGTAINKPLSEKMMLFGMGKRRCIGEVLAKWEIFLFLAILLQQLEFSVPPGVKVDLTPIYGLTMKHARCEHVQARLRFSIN
Sequence of Ubiquitin carboxyl-terminal hydrolase 1 (Homo sapiens) (O94782 whole entry, looked up): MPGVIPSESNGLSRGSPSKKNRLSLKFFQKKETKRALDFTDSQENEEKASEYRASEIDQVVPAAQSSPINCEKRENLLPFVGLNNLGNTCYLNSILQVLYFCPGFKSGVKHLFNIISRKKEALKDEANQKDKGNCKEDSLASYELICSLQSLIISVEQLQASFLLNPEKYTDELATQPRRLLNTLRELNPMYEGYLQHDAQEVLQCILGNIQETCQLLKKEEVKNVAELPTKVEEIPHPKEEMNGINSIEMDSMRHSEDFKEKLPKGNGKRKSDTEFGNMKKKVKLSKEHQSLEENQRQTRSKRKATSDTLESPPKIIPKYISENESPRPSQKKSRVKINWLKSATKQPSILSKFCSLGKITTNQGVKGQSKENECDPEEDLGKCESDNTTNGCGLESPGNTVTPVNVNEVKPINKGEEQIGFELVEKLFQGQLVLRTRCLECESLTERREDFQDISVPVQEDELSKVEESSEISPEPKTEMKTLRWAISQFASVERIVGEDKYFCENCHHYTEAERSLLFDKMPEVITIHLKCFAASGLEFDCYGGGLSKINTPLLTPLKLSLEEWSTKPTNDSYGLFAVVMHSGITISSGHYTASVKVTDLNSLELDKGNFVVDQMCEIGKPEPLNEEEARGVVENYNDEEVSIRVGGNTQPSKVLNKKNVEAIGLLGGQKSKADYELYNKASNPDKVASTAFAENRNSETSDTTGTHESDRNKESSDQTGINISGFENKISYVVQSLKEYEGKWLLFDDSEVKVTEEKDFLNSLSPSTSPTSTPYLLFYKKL
Sequence of Luciferin 4-monooxygenase (Photinus pyralis) (P08659 whole entry, looked up): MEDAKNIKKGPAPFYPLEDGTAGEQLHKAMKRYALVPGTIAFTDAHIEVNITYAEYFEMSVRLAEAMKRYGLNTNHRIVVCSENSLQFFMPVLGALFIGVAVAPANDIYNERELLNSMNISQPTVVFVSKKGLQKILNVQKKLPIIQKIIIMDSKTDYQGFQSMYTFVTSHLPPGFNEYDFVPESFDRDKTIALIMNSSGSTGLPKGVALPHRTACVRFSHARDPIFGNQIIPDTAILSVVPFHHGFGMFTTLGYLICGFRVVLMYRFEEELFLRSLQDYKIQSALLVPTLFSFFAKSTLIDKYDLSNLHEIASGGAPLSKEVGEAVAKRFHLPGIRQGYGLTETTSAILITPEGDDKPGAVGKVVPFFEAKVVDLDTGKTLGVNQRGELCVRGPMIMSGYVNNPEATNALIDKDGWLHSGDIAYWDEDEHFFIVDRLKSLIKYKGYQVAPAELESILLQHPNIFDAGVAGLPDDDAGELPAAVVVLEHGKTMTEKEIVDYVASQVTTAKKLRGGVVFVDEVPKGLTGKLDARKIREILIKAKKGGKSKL
Sequence of ATP-dependent 6-phosphofructokinase (Trypanosoma brucei brucei) (O15648 whole entry, looked up): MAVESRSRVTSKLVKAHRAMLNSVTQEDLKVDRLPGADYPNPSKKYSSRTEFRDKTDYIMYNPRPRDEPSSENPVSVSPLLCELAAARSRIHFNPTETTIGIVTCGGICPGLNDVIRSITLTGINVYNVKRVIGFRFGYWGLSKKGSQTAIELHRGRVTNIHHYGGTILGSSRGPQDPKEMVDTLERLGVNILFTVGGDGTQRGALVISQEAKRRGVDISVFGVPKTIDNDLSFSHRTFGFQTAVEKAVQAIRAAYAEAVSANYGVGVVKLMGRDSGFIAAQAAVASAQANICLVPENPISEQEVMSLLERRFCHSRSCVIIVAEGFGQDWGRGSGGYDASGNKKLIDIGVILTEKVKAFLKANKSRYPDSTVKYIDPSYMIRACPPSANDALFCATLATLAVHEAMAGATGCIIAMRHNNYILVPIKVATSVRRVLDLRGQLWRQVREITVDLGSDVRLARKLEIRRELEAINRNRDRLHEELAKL
Sequence of 3',5'-cyclic-AMP phosphodiesterase 4B (Homo sapiens) (Q07343 whole entry, looked up): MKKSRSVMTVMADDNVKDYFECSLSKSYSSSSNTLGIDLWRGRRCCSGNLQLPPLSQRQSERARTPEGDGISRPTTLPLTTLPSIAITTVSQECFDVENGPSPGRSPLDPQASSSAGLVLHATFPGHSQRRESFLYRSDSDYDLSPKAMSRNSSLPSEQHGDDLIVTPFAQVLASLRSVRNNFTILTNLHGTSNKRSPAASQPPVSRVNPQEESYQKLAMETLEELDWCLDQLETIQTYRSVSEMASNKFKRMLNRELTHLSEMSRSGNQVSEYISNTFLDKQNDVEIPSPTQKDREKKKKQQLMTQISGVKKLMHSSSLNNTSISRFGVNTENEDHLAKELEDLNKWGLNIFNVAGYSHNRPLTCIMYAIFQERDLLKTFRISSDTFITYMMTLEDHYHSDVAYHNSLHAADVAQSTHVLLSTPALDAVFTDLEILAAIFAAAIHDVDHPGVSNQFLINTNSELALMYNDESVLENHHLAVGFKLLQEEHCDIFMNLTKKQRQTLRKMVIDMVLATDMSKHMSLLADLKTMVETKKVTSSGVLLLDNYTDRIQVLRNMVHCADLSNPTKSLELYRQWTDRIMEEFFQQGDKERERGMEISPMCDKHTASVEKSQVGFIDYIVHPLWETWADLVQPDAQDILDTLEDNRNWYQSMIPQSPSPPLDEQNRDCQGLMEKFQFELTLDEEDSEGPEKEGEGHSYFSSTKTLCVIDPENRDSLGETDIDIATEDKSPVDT

CCCN[C@@H](C)C(=O)Nc1c(C)csc1C(=O)OC
-14.2%: max response [9, 17]
inactive: activity change, negative = inhibition [1, 15] 8.34% [at 17.2 µM] | activity change, negative = inhibition [3] -13.1% [at 17.2 µM] | activity, negative = inhibition [4, 15] -0.411% [at 17.2 µM] | Potency [5] > 20.6 µM | Potency [6] > 20.6 µM | Potency [7] | Potency [8] | activity change, negative = inhibition [9] -2.12% | outcome [10] | outcome [11] | activity, negative = inhibition [12, 18] 6.61% | activity, negative = inhibition [12, 19] 16.5% | Potency (AS120) | Potency (CP238) | Potency (CP250) | Potency (CP262) | Potency (CP265) | Potency (FAB9)
-6.57%: max response [9, 16]
active: Potency [2] 12.6 µM

COc1c(O)cc2c(c1O)[C@@H]1O[C@@H](CO)[C@@H](O)[C@@H](O)[C@@H]1OC2=O
-8.82%: max response [9, 16]
inactive: activity change, negative = inhibition [1, 15] 9.85% [at 17.2 µM] | Potency [2] | activity change, negative = inhibition [3] 4.01% [at 17.2 µM] | activity, negative = inhibition [4, 15] -7.81% [at 17.2 µM] | Potency [5] > 20.6 µM | Potency [6] > 20.6 µM | Potency [7] | Potency [8] | activity change, negative = inhibition [9] -2.39% | outcome [10] | Potency [13] | outcome [11] | activity, negative = inhibition [12, 18] 5.83% | activity, negative = inhibition [12, 19] 11.9% | Potency (AS120) | Potency (CP238) | Potency (CP250) | Potency (CP262) | Potency (CP265) | Potency (FAB9)
-7.08%: max response [9, 17]

O=C(O)/C=C\c1ccc(O)c(O)c1
-1.26%: max response [9, 16]
inactive: activity change, negative = inhibition ([1]; at 17.2 µM (top of the series)) -12.5% | activity change, negative = inhibition ([1]; at 38 µM (top of the series)) -5.91% | Potency [2] | activity change, negative = inhibition [3] -7.46% [at 38 µM] | activity, negative = inhibition ([4]; at 17.2 µM (top of the series)) 3.52% | activity, negative = inhibition ([4]; at 38 µM (top of the series)) 10.1% | Potency [5] > 46 µM and > 20.6 µM | Potency [6] > 46 µM and > 20.6 µM | Potency [7] | Potency [8] | activity change, negative = inhibition [9] -3.56% | Potency [13]
-2.45%: max response [9, 17]

CC[C@H](NC(C)C)[C@H](O)c1ccc(O)c(O)c1
inactive: activity change, negative = inhibition ([1]; at 17.2 µM (top of the series)) -20.6% | activity change, negative = inhibition ([1]; at 38 µM (top of the series)) -15.3% | activity change, negative = inhibition [3] -6.46% [at 17.2 µM] | activity, negative = inhibition ([4]; at 17.2 µM (top of the series)) 3.17% | activity, negative = inhibition ([4]; at 38 µM (top of the series)) -26.1% | Potency [7] | Potency [8] | outcome [14] | activity change, negative = inhibition [9] -0.896% | outcome [10] | Potency [13] | outcome [11] | activity, negative = inhibition ([12]; at 28.7 µM (top of the series), parasite line A) 4.3% | activity, negative = inhibition ([12]; at 28.7 µM (top of the series), parasite line B) -2.19% | Potency (AS120) | Potency (CP238) | Potency (CP262) | Potency (CP265) | Potency (FAB9)
active: Potency [2] 15.8 µM and 12.6 µM
-4.02%: max response [9, 16]
-11.2%: max response [9, 17]
